In PubChem BioAssay AID1159580 (chemical genetic matrix, 2015):
In all, about 5,500 compounds went through this assay and about 2,000 (36%) were called active. About 18% were inconclusive and are not listed. Rule as the data show it: active = normalized growth mostly below about 0.91 (no sharp cut-off); inconclusive = no clear call, values can overlap the other calls; inactive = mostly above about 0.92. The list shows a part of the results.

Experiment: chemical genetic growth profiling, strain panel (AID 1159580);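 also: tested at 20 µM; growth read once vehicle control cultures reached saturation at 30 °C; 1 = growth at the plate median or of vehicle wells; lower values mean less growth of the strain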
Settings: growth OD

Measured: normalized growth

O=C(O)C(O)C(O)C(=O)O (configuration not stated)
inactive: S. cerevisiae deletion strains, locus YJR075W, strain HOC1, hits give low values 0.993 | S. cerevisiae deletion strains, locus YKL009W, strain mrt4, hits give low values 0.985 | S. cerevisiae deletion strains, locus YKL068W, hits give low values 0.98 | S. cerevisiae deletion strains, locus YKL085W, strain MDH1 (second series), hits give low values 0.986 | S. cerevisiae deletion strains, locus YKL085W, strain MDH1, hits give low values 0.986 | S. cerevisiae deletion strains, locus YKL160W, strain elf1, hits give low values 1.01 | S. cerevisiae deletion strains, locus YKL190W, strain CNB1, hits give low values 0.978 | S. cerevisiae deletion strains, locus YKR001C, strain vps1, hits give low values 0.983 | S. cerevisiae deletion strains, locus YKR026C, strain gcn3, hits give low values 1.01 | S. cerevisiae deletion strains, locus YKR091W, strain srl3, hits give low values 1 | S. cerevisiae deletion strains, locus YLL001W, strain dnm1, hits give low values 0.992 | S. cerevisiae deletion strains, locus YLL026W, hits give low values 0.972 | S. cerevisiae deletion strains, locus YLL041C, strain sdh2, hits give low values 0.994 | S. cerevisiae deletion strains, locus YLR027C, strain aat2, hits give low values 0.999 | S. cerevisiae deletion strains, locus YLR039C, strain RIC1, hits give low values 0.961 | S. cerevisiae deletion strains, locus YLR058C, strain SHM2, hits give low values 0.976 | S. cerevisiae deletion strains, locus YLR102C, strain apc9, hits give low values 0.988 | S. cerevisiae deletion strains, locus YLR113W, strain HOG1, hits give low values 0.938 | S. cerevisiae deletion strains, locus YLR221C, strain rsa3, hits give low values 0.986 | S. cerevisiae deletion strains, locus YLR258W, strain gsy2, hits give low values 0.998 | S. cerevisiae deletion strains, locus YLR262C, strain YPT6 (second series), hits give low values 1.01 | S. cerevisiae deletion strains, locus YLR262C, strain YPT6, hits give low values 0.934 | S. cerevisiae deletion strains, locus YLR268W, strain sec22, hits give low values 0.971 | S. cerevisiae deletion strains, locus YLR320W, strain mms22, hits give low values 1 | S. cerevisiae deletion strains, locus YLR330W, strain CHS5, hits give low values 0.991 | S. cerevisiae deletion strains, locus YLR342W, strain FKS1 (second series), hits give low values 1.03 | S. cerevisiae deletion strains, locus YLR342W, strain FKS1, hits give low values 0.997 | S. cerevisiae deletion strains, locus YLR357W, strain rsc2, hits give low values 0.966 | S. cerevisiae deletion strains, locus YLR370C, strain arc18, hits give low values 1 | S. cerevisiae deletion strains, locus YLR371W, strain rom2, hits give low values 0.997 | S. cerevisiae deletion strains, locus YLR384C, strain iki3, hits give low values 0.988 | S. cerevisiae deletion strains, locus YLR418C, strain cdc73, hits give low values 0.986 | S. cerevisiae deletion strains, locus YML016C, strain PPZ1, hits give low values 0.992 | S. cerevisiae deletion strains, locus YML032C, strain rad52, hits give low values 1 | S. cerevisiae deletion strains, locus YML120C, strain ndi1, hits give low values 0.998 | S. cerevisiae deletion strains, locus YML124C, strain tub3, hits give low values 0.997 | S. cerevisiae deletion strains, locus YMR058W, strain fet3, hits give low values 1.01 | S. cerevisiae deletion strains, locus YMR078C, strain ctf18, hits give low values 0.984 | S. cerevisiae deletion strains, locus YMR125W, strain sto1, hits give low values 0.987 | S. cerevisiae deletion strains, locus YMR129W, hits give low values 0.995 | S. cerevisiae deletion strains, locus YMR205C, strain PFK2, hits give low values 0.981 | S. cerevisiae deletion strains, locus YMR223W, strain ubp8, hits give low values 1 | S. cerevisiae deletion strains, locus YMR231W, strain pep5, hits give low values 1 | S. cerevisiae deletion strains, locus YMR263W, strain SAP30, hits give low values 0.976 | S. cerevisiae deletion strains, locus YMR307W, strain GAS1, hits give low values 0.921 | S. cerevisiae deletion strains, locus YNL067W, strain RPL9B, hits give low values 0.993 | S. cerevisiae deletion strains, locus YNL071W, strain lat1, hits give low values 0.987 | S. cerevisiae deletion strains, locus YNL128W, strain TEP1, hits give low values 0.981 | S. cerevisiae deletion strains, locus YNL153C, strain GIM3, hits give low values 0.979 | S. cerevisiae deletion strains, locus YNL183C, strain NPR1, hits give low values 0.919 | S. cerevisiae deletion strains, locus YNL209W, strain ssb2, hits give low values 1.02 | S. cerevisiae deletion strains, locus YNL233W, strain BNI4, hits give low values 0.986 | S. cerevisiae deletion strains, locus YNL248C, strain rpa49, hits give low values 0.994 | S. cerevisiae deletion strains, locus YNL250W, strain rad50, hits give low values 0.987 | S. cerevisiae deletion strains, locus YNL271C, strain bni1, hits give low values 0.992 | S. cerevisiae deletion strains, locus YNL298W, strain CLA4, hits give low values 0.988 | S. cerevisiae deletion strains, locus YNL307C, strain MCK1, hits give low values 0.991 | S. cerevisiae deletion strains, locus YNL322C, strain KRE1 (second series), hits give low values 0.985 | S. cerevisiae deletion strains, locus YNL322C, strain KRE1, hits give low values 0.99 | S. cerevisiae deletion strains, locus YNR049C, strain mso1, hits give low values 1 | S. cerevisiae deletion strains, locus YNR052C, strain pop2, hits give low values 0.991 | S. cerevisiae deletion strains, locus YOL006C, strain TOP1, hits give low values 0.97 | S. cerevisiae deletion strains, locus YOL012C, strain htz1 1.53 | S. cerevisiae deletion strains, locus YOL147C, strain pex11, hits give low values 0.987 | S. cerevisiae deletion strains, locus YOR001W, strain rrp6, hits give low values 0.991 | S. cerevisiae deletion strains, locus YOR061W, strain CKA2, hits give low values 0.959 | S. cerevisiae deletion strains, locus YOR069W, strain VPS5, hits give low values 0.997 | S. cerevisiae deletion strains, locus YOR070C, strain gyp1, hits give low values 0.984 | S. cerevisiae deletion strains, locus YOR080W, strain dia2, hits give low values 1 | S. cerevisiae deletion strains, locus YOR083W, strain WHI5, hits give low values 1.01 | S. cerevisiae deletion strains, locus YOR106W, strain vam3, hits give low values 0.994 | S. cerevisiae deletion strains, locus YOR136W, strain idh2, hits give low values 0.997 | S. cerevisiae deletion strains, locus YOR144C, strain elg1, hits give low values 0.986 | S. cerevisiae deletion strains, locus YOR184W, strain ser1, hits give low values 1.01 | S. cerevisiae deletion strains, locus YOR231W, strain MKK1, hits give low values 0.959 | S. cerevisiae deletion strains, locus YOR265W, strain rbl2, hits give low values 0.995 | S. cerevisiae deletion strains, locus YOR270C, strain vph1, hits give low values 0.979 | S. cerevisiae deletion strains, locus YOR290C, strain snf2, hits give low values 1.02 | S. cerevisiae deletion strains, locus YOR316C, strain cot1, hits give low values 0.98 | S. cerevisiae deletion strains, locus YPL051W, strain arl3, hits give low values 1.01 | S. cerevisiae deletion strains, locus YPL055C, strain LGE1, hits give low values 0.965 | S. cerevisiae deletion strains, locus YPL078C, strain atp4, hits give low values 0.999 | S. cerevisiae deletion strains, locus YPL106C, strain sse1, hits give low values 0.976 | S. cerevisiae deletion strains, locus YPL240C, strain hsp82, hits give low values 0.989 | S. cerevisiae deletion strains, locus YPL256C, strain CLN2, hits give low values 0.943 | S. cerevisiae deletion strains, locus YPR119W, strain clb2, hits give low values 0.994 | S. cerevisiae deletion strains, locus YPR141C, strain kar3, hits give low values 0.97 | S. cerevisiae deletion strains, locus YPR163C, strain tif3, hits give low values 0.991 | S. cerevisiae deletion strains, locus YPR167C, strain met16, hits give low values 0.98 | S. cerevisiae deletion strains, strain wtn01, hits give low values 0.997 | S. cerevisiae strains, strain wild type, hits give low values 0.996
active: S. cerevisiae deletion strains, locus YPL241C, strain CIN2, hits give low values 1.07 [resistant]
